# Measurements taken from PubChem BioAssay (NCATS).
# Values joined by “and” are separate entries in the source; they are usually repeats but may differ in a detail not shown here. Identical values can stand only once. Results filed as inconclusive are left out. A structure can be active in one record and inactive in another. Values without a mark were called inactive. Active and inactive are the calls of the source. The call rests on the fitted dose curve; in most records, active means well fitted inhibition curve with a large enough effect; inconclusive means small, poorly fitted or top-dose-only effect; inactive means flat fitted curve, though single readings scatter.
# Experiments:
# [1] = test system: HEK293; assay: Cytotoxic Profiling of Annotated Libraries Using Quantitative High-Throughput Screening (AID 1296008); conditions: Five cell lines viability, CellTiter-Glo ATP luminescence, 48-72 h; max response: hits give low values
# Outline: (§1)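 Compounds were pin-transferred onto cells and incubated 48 or 72 hr at 37 degree Celsius, 95% humidity. CellTiter-Glo was added, plates sat 10 min at room temperature, then ATP-coupled luminescence was imaged as the viability read-out.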
# [2] = test system: HaCat; assay: as above; conditions: Five cell lines viability, CellTiter-Glo ATP luminescence, 48-72 h; max response: hits give low values
# Outline: as §1
# [3] = test system: KB-3-1; assay: as above; conditions: Five cell lines viability, CellTiter-Glo ATP luminescence, 48-72 h; max response: hits give low values
# Outline: as §1
# [4] = test system: NIH3T3; assay: as above; conditions: Five cell lines viability, CellTiter-Glo ATP luminescence, 48-72 h; max response: hits give low values
# Outline: as §1
# [5] = test system: HACAT; assay: qHTS assay to identify novel small-molecules to repurpose for Merkel cell carcinoma treatment (AID 1296009); conditions: MCC and control cell lines, CellTiter-Glo viability, 72 h; at 44.8 µM (top of the series) unless noted
# Outline: (§2)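 Cells exposed to NPC (8-point) and MIPE (11-point) compound dilutions for 72 hr at 37 degree celsius; viability read by CellTiter-Glo luminescence, normalized to no-cell and DMSO in-plate controls.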
# [6] = test system: MCC-13; assay: as above; conditions: MCC and control cell lines, CellTiter-Glo viability, 72 h; series mostly up to 46 µM
# Outline: as §2
# [7] = test system: CRL-7250; assay: Cytotoxic Profiling of Annotated Libraries Using Quantitative High-Throughput Screening (AID 1296008); conditions: Five cell lines viability, CellTiter-Glo ATP luminescence, 48-72 h; max response: hits give low values
# Outline: as §1
# Further: nearly all actives have a fitted effect of over 60% in size.
# On the % scale 0 is the no-effect control and ±100 the full control effect; potency means the concentration at half of the fitted maximal effect.
smiles,measurement,setting,value
CN[C@H](CC(C)C)C(=O)N[C@H]1C(=O)N[C@@H](CC(N)=O)C(=O)N[C@@H]2C(=O)N[C@H]3C(=O)N[C@H](C(=O)N[C@H](C(=O)O)c4cc(O)cc(O)c4-c4cc3ccc4O)[C@H](O)c3ccc(c(Cl)c3)Oc3cc2cc(c3O[C@@H]2O[C@H](CO)[C@@H](O)[C@H](O)[C@@H]2O[C@H]2C[C@](C)(N)[C@H](O)[C@H](C)O2)Oc2ccc(cc2Cl)[C@H]1O,max response,[1],-10.3%
same,outcome,[2],inactive
same,max response,[3],5.98%
same,max response,[4],-4.89%
same,outcome,[5],inactive
same,Potency,[6],inactive
NC(=O)Nc1sc(-c2ccc(F)cc2)cc1C(N)=O,Potency,[1],13.2 µM (active)
same,Potency,[2],10.5 µM (active)
same,Potency,[3],9.35 µM (active)
Cc1cnc(Nc2ccc(CN3CCOCC3)cc2)nc1Nc1cccc(S(=O)(=O)NC(C)(C)C)c1,Potency,[7],3.32 µM (active) and 4.61 µM (active)
same,Potency,[2],2.64 µM (active) and 2.31 µM (active)
same,Potency,[3],4.18 µM (active) and 1.46 µM (active)
same,Potency,[6],13.2 µM (active)
CN(C)CCN1C(=O)c2cccc3cc(N)cc(c23)C1=O,Potency,[7],10.5 µM (active)
same,Potency,[3],16.6 µM (active)
same,Potency,[4],3.32 µM (active)
CC(O)(C#Cc1ccc2c(c1)N(c1nc(N)ncc1Cl)CC2)c1nccs1 (stereo unspecified),Potency,[1],26.4 µM (active)
same,max response,[2],-12.6%
same,max response,[3],-15.7%
same,max response,[4],-24.2%
same,Potency,[6],inactive
C=CC(=O)N1CCc2ccc(-n3c(=O)ccc4cnc5ccc(-c6cnn(C)c6)cc5c43)cc21,Potency,[7],3.72 µM (active)
same,Potency,[3],4.18 µM (active)
CC(C)c1cc(C(C)C)c(CC(=O)NS(=O)(=O)Oc2c(C(C)C)cccc2C(C)C)c(C(C)C)c1,max response,[7],4.74% and 1.75%
same,max response,[2],0.698% and -52.4%
same,max response,[3],0.649%
same,Potency,[6],inactive
Cn1cc(-c2ccc3ncc(Cc4ccc5ncccc5c4)n3n2)cn1,max response,[1],4.11%
same,Potency,[2],20.6 µM (active)
same,max response,[2],-43.1%
same,max response,[3],8.56% and 1.39%
same,Potency,[6],inactive
CCOC(=O)N1CCN([N+]([O-])=NOc2ccc([N+](=O)[O-])cc2C#N)CC1,Potency,[7],5.26 µM (active)
same,max response,[2],-20.9%
same,Potency,[3],16.6 µM (active)
same,Potency,[6],2.64 µM (active)
OCCNC1CCCc2c1[nH]c1ccc(-c3ccccc3)cc21 (stereo unspecified),Potency,[1],13.2 µM (active)
same,outcome,[2],inactive
same,Potency,[3],14.6 µM (active)
same,Potency,[4],16.4 µM (active)
same,outcome,[5],inactive
same,Potency,[6],inactive
O=C1NCCc2[nH]c(-c3ccncc3)cc21,Potency,[7],7.43 µM (active)
same,Potency,[4],23.5 µM (active)
C=C1C(=O)O[C@H]2[C@@H]1CCC(C)=CCC[C@@]1(C)O[C@@H]21,Potency,[7],11.8 µM (active)
same,Potency,[2],20.9 µM (active)
same,Potency,[6],16.6 µM (active)
C[C@H]1COc2c(N3CCN(C)CC3)c(F)cc3c(=O)c(C(=O)O)cn1c23,max response,[7],-8.35%
same,max response,[3],6.8%
same,outcome,[4],inactive
same,Potency,[6],inactive
CN(C)c1ccc2cc(C(=O)N[C@@H](CCCN=C(N)CCl)C(=O)NCc3ccccc3)ccc2c1,Potency,[7],18.7 µM (active)
same,max response,[2],-9.24%
same,max response,[4],-19.2%
same,Potency,[6],inactive
O=C(Nc1cc2cc[nH]c2cn1)c1ccccc1,Potency,[7],18.7 µM (active)
same,Potency,[4],13.2 µM (active)
COc1cc(O)c2c(c1)C1OC1C[C@H](O)[C@H](O)C(=O)C=CC[C@H](C)OC2=O (stereo partly specified),Potency,[7],26.4 µM (active)
same,Potency,[2],23.5 µM (active)
same,Potency,[4],16.6 µM (active)
c1cc(N[C@@H]2CCNC2)nc(-c2cnc3ccc(-c4cn[nH]c4)cn23)c1,Potency,[7],11.8 µM (active)
same,Potency,[6],inactive
Cc1noc(-c2ccc(CSCCC(=O)O)cc2)c1NC(=O)OC(C)c1ccccc1Cl (stereo unspecified),max response,[1],-6.98%
same,max response,[2],-23.2%
same,outcome,[3],inactive
same,Potency,[6],inactive
N#Cc1c(C2CCNCC2)cc(-c2c(O)cccc2OCC2CC2)nc1N,Potency,[1],20.9 µM (active)
same,max response,[2],-15.5%
same,max response,[3],-14.2%
same,max response,[4],-27%
same,Potency,[6],inactive
COC[C@H](NC(=O)c1cnc(C)s1)C(=O)N[C@@H](COC)C(=O)N[C@@H](Cc1ccccc1)C(=O)[C@@]1(C)CO1,Potency,[1],0.148 µM (active)
same,Potency,[2],0.662 µM (active)
same,Potency,[3],0.469 µM (active)
same,Potency,[4],0.833 µM (active)
same,Potency,[6],0.526 µM (active)
